Sampled rows, rich in hits. Any-hit rate of the full collection: about 6.7%.
GDH-TPI inh = GDH-TPI coupled enzyme inhibition counter-screen | AID 588335 | GDH-TPI coupled enzyme counterscreen, NADH absorbance | inhibition, % at 4.8 µM | 1.2% of 360,000 active; in the data active = inhibition above about 30%;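 also: 0% = DMSO wells and 100% = wells lacking the enzyme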
Anthrax LF prot = anthrax lethal factor protease inhibition. 0.12% of 360,000 active. inhibition, % at 10 µM. P15917. multiplex microsphere protease cleavage assay, LF; also: plate controls were buffer without enzyme for full effect and enzyme alone for no effect
BoNT-A LC inh2 = BoNT A light chain protease inhibition | AID 588499 | 0.17% of 360,000 active | inhibition, % at 10 µM | multiplex microsphere protease substrate cleavage, flow cytometry; also: plate controls were buffer without enzyme for full effect and enzyme alone for no effect
Bead autofluor = compound fluorescence in toxin protease inhibitor counterscreen; compound autofluorescence counterscreen, microsphere flow cytometry; stronger effect = higher value; fluorescence intensity (test concentration not listed); AID 624483; 3.1% of 360,000 active; in the data active = fluorescence intensity above about 16000; inconclusive = no clear call, values can overlap the other calls
BoNT-F LC inh = blocks Botulinum neurotoxin F light chain protease. AID 588497. inhibition, % at 10 µM. Multiplex microsphere protease cleavage assay, flow cytometry. 0.22% of 360,000 active; in the data active = inhibition above about 35%, passing the limit was not always enough; inconclusive = no clear call, values can overlap the other calls; also: plate controls were buffer without enzyme for full effect and enzyme alone for no effect
Mtb FBA inh = inhibitors of M. tuberculosis fructose-bisphosphate aldolase; P9WQA3; purified M. tuberculosis FBA, fluorescence read-out; inhibition, % at 1 µM; 2.3% of 360,000 active; AID 588726; in the data active = inhibition above about 27%;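 also: 0% = vehicle and 100% = reference inhibitor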
Target sequence (P9WQA3 whole entry, looked up): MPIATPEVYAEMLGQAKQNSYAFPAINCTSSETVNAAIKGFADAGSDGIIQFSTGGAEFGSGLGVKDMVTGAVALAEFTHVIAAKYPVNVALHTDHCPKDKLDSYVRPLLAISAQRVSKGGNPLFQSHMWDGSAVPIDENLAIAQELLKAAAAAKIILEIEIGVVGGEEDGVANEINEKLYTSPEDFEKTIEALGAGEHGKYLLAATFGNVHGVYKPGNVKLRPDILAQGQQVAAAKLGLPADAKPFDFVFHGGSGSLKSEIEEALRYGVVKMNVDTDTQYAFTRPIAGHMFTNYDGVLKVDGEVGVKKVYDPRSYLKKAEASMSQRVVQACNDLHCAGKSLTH
The depositor's hits bear a star; ? = inconclusive; nt = not tested or not shown; + = active, no number. Rule as the data show it, unless noted: active = inhibition above about 30%; inconclusive = no clear call, values can overlap the other calls; inactive = below that.

SMILES | GDH-TPI inh | Anthrax LF prot | BoNT-A LC inh2 | Bead autofluor | BoNT-F LC inh | Mtb FBA inh
Fc1ccc(COc2ccc(Br)cc2CNCc2ccncc2)cc1 | 14.0 | -0.9 | -0.3 | 8031 | -6.4 | 1.8
Cc1ccc(S(=O)(=O)N2CCC(C(=O)N3CCC(C(=O)NCC4CCCO4)CC3)CC2)cc1 (stereo unspecified) | -9.6 | 1.5 | -0.3 | 7979 | 0.1 | 0.8
FC(F)(F)c1cccc(Sc2nc(-c3ccccc3)nnc2C(F)(F)F)c1 | 1.1 | -17.1 | -0.3 | 5571 | 0.2 | 1.0
O=C1CCN(CC2CCCCC2)C=C1C(=O)c1ccccc1 | 3.1 | 7.3 | -0.1 | 4180 | -3.3 | -1.8
O=c1c2ccccc2nc(-c2ccoc2)n1-c1ccccc1 | 14.0 | -1.4 | ? | 20668* | -0.6 | -1.2
Cc1ccc(SCc2c(C#N)c3ccccc3n2C)cc1 | 4.0 | -3.4 | -0.5 | 4728 | ? | 8.0
CC(CC(=O)Nc1ccc2c(c1)c(=O)n(C)n2-c1ccccc1)c1ccccc1 (stereo unspecified) | 4.6 | -4.6 | 1.2 | 3198 | 2.0 | 12.8
O=S(=O)(c1ccc2c(c1)OCCO2)N1CCC(c2nc3ccc(Cl)cc3[nH]2)CC1 | 10.7 | 2.9 | 3.8 | 15046 | 4.5 | 2.3
Cc1ccc(N=C2NC(=O)CS2)cc1 | 10.8 | -2.4 | -2.0 | 3445 | -14.2 | -1.3
CCOC(=O)N1CCC(n2c(=S)[nH]c3cc(OCC)c(OCC)cc3c2=O)CC1 | 4.7 | -5.0 | ? | 18805* | 8.8 | -1.8
CC(C)Nc1oc(-c2cccc3ccccc23)nc1C#N | 22.2 | -6.5 | -1.2 | 6691 | -11.6 | +
COc1ccc(-c2nc(C#N)c(N3CCC(C(N)=O)CC3)o2)cc1OC | 20.6 | ? | ? | ? | ? | +
CCOc1oc(-c2ccc(OC)cc2)nc1C(F)(F)F | 12.1 | 0.0 | 0.3 | 16401* | -0.7 | 0.1
CCOC(=O)C/C(N)=N/N(C)c1ncc(C(F)(F)F)cc1Cl | 5.7 | 1.0 | 0.3 | 4509 | 2.8 | 3.4
O=C(Nc1ccc(N2CCN(C(=O)c3ccc(Cl)cc3)CC2)cc1)c1cc2ccccc2o1 | 0.7 | -0.1 | -2.5 | 21324* | -3.7 | -1.2
Cc1cc(=O)oc2c(CN3CCOCC3)c(O)ccc12 | 37.5* | -0.1 | -1.5 | 5131 | -9.5 | nt
CCN1CCN(c2nc3ccccn3c(=O)c2/C=C(\C#N)S(=O)(=O)c2ccccc2)CC1 | 14.2 | 32.7* | ? | 4035 | ? | -1.6
COC(=O)c1ccccc1S(=O)(=O)Oc1ccc(-c2ccc(C(=O)O)cc2)cc1 | 1.1 | -14.4 | -3.1 | 3745 | 37.0* | -0.6
CCOC(=O)c1nnn(-c2nonc2N)c1-c1ccccc1 | -12.4 | -1.1 | -0.2 | 23505* | 1.4 | 0.3
COc1cc(NC(=O)c2c(F)c(F)c(F)c(F)c2F)c(OC)cc1Cl | -8.3 | -2.1 | 1.5 | 21733* | 1.2 | -0.8
CCOCCCNC(=S)NCCNc1nc2ccc(C)cc2cc1C#N | -3.1 | 0.8 | 3.8 | 2068 | -7.4 | 12.3
Cc1cc(Cl)ccc1NC(=S)NCc1ccccc1Cl | 7.5 | -1.2 | 0.2 | 1885 | -0.7 | -2.1
COc1ccccc1N1CCN(c2cnccn2)CC1 | 4.7 | 1.4 | -0.7 | 3193 | -3.2 | 5.4
CC1Oc2ccccc2N(CC(=O)N2CCc3ccccc32)C1=O (stereo unspecified) | -2.1 | -3.9 | 0.9 | 23145* | 0.1 | 4.0
CCOC(=O)C1=C(C)OC(N)=C(C#N)C1c1ccsc1 (stereo unspecified) | 5.6 | -9.2 | 18.2 | 17866* | 15.8 | 0.2
SMILES | GDH-TPI inh | Anthrax LF prot | BoNT-A LC inh2 | Bead autofluor | BoNT-F LC inh | Mtb FBA inh
CCOc1ccc(N2CC(C(=O)NC3CCCCCC3)CC2=O)cc1 (stereo unspecified) | 3.7 | -8.9 | 0.0 | 2924 | -2.3 | 2.4
O=C(O)CCC(=O)N1CCc2cc(S(=O)(=O)NC3CCCC3)ccc21 | -2.1 | 1.7 | -1.8 | 21391* | -2.8 | -2.0
CS(=O)(=O)Nc1ccc(C2=NN(S(C)(=O)=O)C(c3ccccc3)C2)cc1 (stereo unspecified) | 24.7 | -1.9 | 1.5 | 10440 | 8.4 | 132.1*
O=S(=O)(NCC(c1cccnc1)N1CCN(Cc2ccccc2)CC1)c1cc(F)ccc1F (stereo unspecified) | -2.8 | -3.0 | 0.8 | 6089 | 2.0 | -1.3
NC(=O)c1cc2ccc(O)cc2oc1=NCc1ccccc1 | 14.8 | 1.3 | 0.3 | 11165 | -1.6 | +
N#Cc1nc(-c2ccco2)oc1N1CCC(C(N)=O)CC1 | 10.0 | 13.1 | 0.5 | 2852 | -2.5 | 123.7*
Cc1ccc(NC(=O)CSc2nnc3n2CCCCC3)cc1S(=O)(=O)N1CCOCC1 | -4.5 | -0.4 | -0.5 | 3539 | -6.8 | -0.3
COc1cc(NC2c3ncccc3C(=O)N2Cc2ccco2)cc(OC)c1 (stereo unspecified) | -0.7 | -9.4 | -0.1 | 20554* | -3.8 | -0.7

Bioassay records as filed in PubChem.
